This is an account of results in PubChem BioAssay (NCI).

The structures appear in SMILES notation. Compounds without any hit were thinned out: in the full panel of roughly 83,000, 20% have a hit.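 Single-concentration screen, 48 h exposure, 96-well plates. Endpoint: percent growth. Below 10 = active.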 A number with no mark means an inactive call. Calls of active or inactive are those of the source.

The assay relates to OVCAR-8 ovarian. The assay can be described thus: NCI-60 one-dose screen, 48 h (100 = growth as untreated, 0 = no growth, -100 = all killed). The conditions noted are these: 10 µM unless noted.
Consider `COc1ccc2c(c1)C(=O)/C(=C/c1cccc(OCC(=O)c3ccccc3)c1)CC2`, for which the growth was 78.6%.

With `NC(=Nc1ccccc1)SCCCCSC(N)=Nc1ccccc1`, the growth was 83.7%.

Regarding `CC/C(=C\c1ccc(N(C)C)cc1)c1ccncc1`, the growth is 54.7%.

As to `CCOC(=O)c1cc(-c2cccnc2)nc2c(Cl)cc(Cl)cc12`, the growth is 104%.

For `Clc1ccc(-n2cnc3c(Cl)ncnc32)cc1Cl`, the growth was 88%.

As to `O=C(CSCC(=O)N/N=C/c1ccccc1O)N/N=C\c1ccccc1O`, the growth is 28.3%.

As for `COc1ccc(C(=O)COc2cccc(/C=C3\Oc4ccc5ccccc5c4C3=O)c2)cc1`, the growth is 70.1%.

`CC(=O)NC1(C(=O)O)CCCC1`: the growth is 99.8%.

Regarding `CCOC(=O)C1=NN(c2ccc(Cl)cc2)C2C3N(c4ccc(Cl)cc4)N=C(C(=O)OCC)N3c3ccccc3N12` (configuration not stated), the growth is 101%.

Consider `CC(=O)Oc1ccc(C23c4ccccc4C2(OC(C)=O)c2cc(OC(C)=O)ccc23)cc1` (configuration not stated), for which the growth was 49.6%.

For `COc1ccc(/C=C2\NC(=S)NC2=O)cc1`, the growth is 104%.

Consider `O=C(/C=C/c1ccccc1)CC(c1ccccc1)N1CCOCC1` (configuration not stated), for which the growth was 85.1%.

As to `CCn1c2ccccc2c2ccc(C(C)=O)cc21`, the growth was 104%.

For the compound `Cc1ccc(C=C2C(Cl)=C(Cl)C(Cl)=C2Cl)cc1`, the growth is -42.9% (active).

For the compound `Cc1ccccc1NC(=O)c1cc2ccccc2cc1O`, the growth was 60%.

Regarding `c1ccc(-n2nnnc2-c2cccc3ccccc23)cc1`, the growth is 30.5%.

Take `Nc1ccccc1-c1ccc([N+](=O)[O-])cc1`: the growth is 75.3%.

Take `c1cnc2ccc3ncccc3c2c1`: the growth is 95.4%.

Consider `CC(=O)n1c2ccccc2c2ccccc21`, for which the growth is 100%.

`CC1=CC(=O)C(C(C)=Nc2ccccc2Cl)C(=O)O1` (configuration not stated): the growth is 96.9%.

As to `COc1c(O)cc2oc3cc(O)c(CC=C(C)C)c(O)c3c(=O)c2c1C/C=C(\C)CCC=C(C)C`, the growth is 24.4%.

Consider `CCOC(=O)c1ccccc1OC(=O)NNc1ccccc1`, for which the growth was 71.3%.

In the case of `O=C(/C=C/c1cc2ccccc2[nH]c1=O)c1ccc(O)cc1`, the growth is 22.3%.

Consider `COc1cc(/C=C2\COc3ccc(O)cc3C2=O)cc(OC)c1`, for which the growth was 40.4%.

Consider `ClC1=C(Cl)C(Cl)=C(Cl)C1=C/C=C/c1ccccc1`, for which the growth is -41.7% (active).

As to `COc1cccc(CCC2C(=O)CCCC2=O)c1`, the growth was 116%.

With `CSc1ncc2ncn(C3OC(CO)C(O)C3O)c2n1` (configuration not stated), the growth is 138%.

For `CN(C)CCCN1c2nc3ccccc3cc2Sc2cc3ccccc3nc21`, the growth is -67% (active).

In the case of `Cc1c(C)c(N2C(=O)C=CC2=O)c(C)c(C)c1N1C(=O)C=CC1=O`, the growth is 96.1%.

In the case of `CC12CCC3C(CCC4CC(=O)/C(=C\O)CC43C)C1CCC(=O)O2` (configuration not stated), the growth was 101%.

As to `CC(C)C/C(=N\NC(=O)c1ccncc1)c1cc(Cl)ccc1O`, the growth was 11.7%.

On to `OC(Cc1cccnc1)c1ccccc1` (configuration not stated), for which the growth was 96.5%.

For the compound `Cn1cnc([N+](=O)[O-])c1S(=O)(=O)Oc1ccc(Cl)cc1`, the growth is 76.6%.

Regarding `O=C(N1CCC(CN=c2cc3n(-c4ccc(Cl)cc4)c4ccccc4nc-3cc2Nc2ccc(Cl)cc2)CC1)N1CC1`, the growth is -67.4% (active).

In the case of `CN1COc2ccc3ccccc3c2C1`, the growth was 93%.

Turning to `CCCCCCCC1(C)NC(=O)NC1=O` (configuration not stated), the growth was 104%.

Turning to `CC(O)c1nc2c(c(=O)n(C)c(=O)n2C)n1C` (configuration not stated), the growth is 105%.
